Sampled rows, rich in hits. Any-hit rate of the full collection: about 7.5%.
NPC1 prom act = NPC1 promoter activation. 2.4% of 320,000 active. Huh7 NPC1 promoter luciferase reporter, 24 h. Potency, µM (top dose mostly 9.22 µM), for the others: top-dose activation, most hits filed as activators; also: % of control where 0% means no effect; nearly all actives have a fitted effect of over 60% in size
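Readout is luciferase luminescence, reflecting NPC1 promoter activation in stably transfected Huh7 cells after 24 h compound exposure at 37 °C in reduced-serum medium with 10% FBS.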
ELG1 genotox = genotoxicity induction in ELG1-luciferase HEK293T cells | 1.3% of 330,000 active | Potency, µM (doses to about 46 µM), without a hit: at the highest dose activity change, positive = activation, usual class: activators | AID 504466 | HEK293T ELG1-luciferase reporter, luminescence, 16 h; also: % of control where 0% means no effect; nearly all actives have a fitted effect of over 60% in size
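Screening used a luciferase reporter fused to human ELG1 in HEK293T cells. Luminescence was read on a CCD plate imager after 16 hr exposure and 30 min ONE-Glo incubation.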
SMN2 splice up = SMN2 splice variant enhancement; HEK293 SMN2-luciferase splicing reporter, luminescence, 30-36 h; Potency, µM (highest dose often 46.1 µM), for the others: top-dose activity change, positive = activation, actives largely listed as activators; 2.8% of 210,000 active; AID 1458; also: % of control where 0% means no effect; nearly all actives have a fitted effect of over 55% in size
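HEK293 cells carry an SMN2 […]–luciferase reporter in which exon 7 inclusion puts luciferase in frame. Cells were plated 10-12 h before compound addition, then incubated 30-36 h at 37C. ONE-Glo luminescence was read; sodium butyrate at 4.5 mM final served as control.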
KinaseGlo FLuc = blocks Kinase-Glo luciferase, a counter-screen artifact; Q27757; Potency, µM (doses to about 38.3 µM), for the others: at the top dose activity change, negative = inhibition, hits mostly inhibitors; 0.28% of 200,000 active; Kinase-Glo luciferase, ATP luminescence, 8 min; also: % is scaled to controls: 0 for no effect and ±100 for the full control effect; nearly all actives have a fitted effect of over 60% in size
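Luminescence was the read-out, taken after 8-minute incubation at ambient temperature. Luciferase turned over luciferin with 10 uM ATP in imidazole pH 7.2 buffer containing KCl, MgCl2, Tween 20 and BSA.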
Rab9 prom act = activates the Rab9 promoter; Potency, µM (top dose mostly 9.22 µM), for inactives: at the highest dose activation, negative = inhibition, usual class: activators; Huh7 Rab9 promoter-luciferase reporter, luminescence, 24 h; AID 485297; 2.8% of 320,000 active; also: % of control where 0% means no effect; nearly all actives have a fitted effect of over 60% in size
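Huh7 cells stably carrying Rab9 promoter–luciferase reporter, plated 1500 cells/well, compound added after 2 h and incubated 24 h at 37 °C; luciferase luminescence then read after 10 min with detection reagent.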
FLuc counter = counter-screen for miR-21 project: firefly luciferase inhibitors or activators; P08659; purified FLuc, Km substrates, luminescence inhibition; Potency, µM (highest dose often 57.5 µM), for the others: at the top dose activity change, negative = inhibition, most hits filed as inhibitors; 6.9% of 360,000 active; AID 588342;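 also: plate controls were vehicle for no effect and reference inhibitor for full effect; nearly all actives have a fitted effect of over 55% in size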
Target sequence (P08659 whole entry, looked up): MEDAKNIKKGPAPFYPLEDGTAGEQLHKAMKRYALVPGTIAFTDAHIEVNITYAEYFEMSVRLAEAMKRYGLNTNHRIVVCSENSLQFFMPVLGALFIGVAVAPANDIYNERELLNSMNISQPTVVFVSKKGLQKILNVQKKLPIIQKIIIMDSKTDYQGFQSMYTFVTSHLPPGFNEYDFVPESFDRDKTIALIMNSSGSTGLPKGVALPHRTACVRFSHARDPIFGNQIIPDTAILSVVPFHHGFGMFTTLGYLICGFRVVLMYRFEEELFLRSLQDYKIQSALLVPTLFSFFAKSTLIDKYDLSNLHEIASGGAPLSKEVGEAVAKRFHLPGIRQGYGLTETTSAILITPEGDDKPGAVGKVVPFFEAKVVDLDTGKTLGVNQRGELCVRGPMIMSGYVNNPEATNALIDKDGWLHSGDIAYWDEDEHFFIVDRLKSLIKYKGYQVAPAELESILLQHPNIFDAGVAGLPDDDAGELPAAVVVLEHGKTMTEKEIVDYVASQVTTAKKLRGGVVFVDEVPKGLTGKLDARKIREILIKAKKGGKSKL
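Biochemical qHTS of compounds, final roughly 60 µM downward over six points, against 10 nM purified firefly luciferase using Km concentrations of substrates (10 uM D-luciferin, 10 uM ATP) in Tris acetate pH 7.5 buffer; luminescence output.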
* marks the source's active call; other numbers are inactive results; ! = a repeat was not active; [ ] = another dose, or the depositor's remark. Calls follow the shape of the dose curve; as a rule, active = well fitted curve in the direction sought with a large enough effect; inconclusive = small, poorly fitted or top-dose-only effect, or another doubt; inactive = no such curve, though single readings can be large; an effect the other way counts as inactive or inconclusive. Potency is read from the fitted curve at half-maximal effect.

`CC(=O)Nc1cccc(Oc2ccc3c(c2)C(=O)NC3=O)c1` gave NPC1 prom act 19%, ELG1 genotox inconclusive, Rab9 prom act 21% and FLuc counter 11µM*.
For O=C(Nc1ccccc1)c1c(F)cccc1F the results were NPC1 prom act 18%, ELG1 genotox 11%, SMN2 splice up -2%, KinaseGlo FLuc -9%, Rab9 prom act -6% and FLuc counter -16%.
COc1ccc(-n2cnc3ccccc32)cc1 was read as NPC1 prom act 4%, ELG1 genotox -15%, SMN2 splice up -10%, KinaseGlo FLuc 1%, Rab9 prom act 3% and FLuc counter inconclusive.
For COC(=O)c1ccc(COc2cc([N+](=O)[O-])cc3cccnc23)o1 the results were NPC1 prom act 0%, ELG1 genotox -2%, KinaseGlo FLuc -3%, Rab9 prom act -1% and FLuc counter 21µM*.
Cc1cc(OCC(=O)Nc2ccc3c(c2)OCCO3)ccc1Cl was read as NPC1 prom act 1%, ELG1 genotox 17%, SMN2 splice up -9%, KinaseGlo FLuc -2%, Rab9 prom act 4% and FLuc counter 19µM*.
Screening Cc1ccc(-c2cc(C(=O)NCCCN3CCCC3)c3ccccc3n2)cc1C returned NPC1 prom act 0%, ELG1 genotox inconclusive, Rab9 prom act -9% and FLuc counter inconclusive.
For CCCCCNC(=O)c1ccc2c(c1)nc(C)n2-c1cccc(C)c1 the results were FLuc counter 5%.
Screening Cc1nc(CC(=O)Nc2ccc(N(C)C)cc2)cs1 returned SMN2 splice up 17% and FLuc counter -14%.
For Cc1cccn2cc(-c3ccc(S(=O)(=O)N4CCCCC4)cc3)nc12 the results were NPC1 prom act 0%, ELG1 genotox -4%, KinaseGlo FLuc -2%, Rab9 prom act 0% and FLuc counter 0%.
`Cc1cc(C(=O)NNC(=S)NC2CCCCC2)cs1` gave NPC1 prom act inconclusive, ELG1 genotox 11%, Rab9 prom act 1.3µM* and FLuc counter 2%.
For O=C(CSc1nc2[nH]ncc2c(=O)n1-c1ccccc1Br)NCc1ccccc1Cl the results were NPC1 prom act -8%, ELG1 genotox -2%, SMN2 splice up 5%, KinaseGlo FLuc 0%, Rab9 prom act -4% and FLuc counter 0%.
For CCc1ccc(S(=O)(=O)Nc2cccc(-c3ccc4nncn4n3)c2)s1 the results were NPC1 prom act -12%, ELG1 genotox 10%, SMN2 splice up -31%, KinaseGlo FLuc 2%, Rab9 prom act -3% and FLuc counter 1%.
Cn1cc(SCC(=O)Nc2ccc3c(c2)OCCO3)c2ccccc21 was read as NPC1 prom act 14%, ELG1 genotox inconclusive, SMN2 splice up 2%, KinaseGlo FLuc 0%, Rab9 prom act 11% and FLuc counter 17µM*.
For N#C/C(=C\c1ccc(OC(F)F)cc1)C(=O)N1CCCCC1 the results were NPC1 prom act 0%, ELG1 genotox 15%, Rab9 prom act -6% and FLuc counter 13µM*.
`COc1ccc(S(=O)(=O)N2CCC(C(=O)Nc3nccs3)CC2)cc1` gave NPC1 prom act 2.8µM*, ELG1 genotox inconclusive, Rab9 prom act inconclusive and FLuc counter 12µM*.
Screening Cc1[nH]c2ccccc2c1C(=O)/C=C/c1ccccc1Cl returned NPC1 prom act 3.2µM*, ELG1 genotox inconclusive, SMN2 splice up 11µM*, KinaseGlo FLuc -3%, Rab9 prom act 3.2µM* and FLuc counter 8.5µM*.
For CC(C)(C)c1ccc(-c2nnc(NC(=O)c3ccccc3)s2)cc1 the results were NPC1 prom act inconclusive, ELG1 genotox 3%, SMN2 splice up 2%, KinaseGlo FLuc -1%, Rab9 prom act inconclusive and FLuc counter 1.7µM*.
CCCN(CCC)c1cc(C)nc2nc(-c3ccc(Cl)cc3)nn12 was read as SMN2 splice up -7% and FLuc counter -2%.
`CCc1ccc(NC(=O)CSc2ccccn2)cc1` gave NPC1 prom act 16%, ELG1 genotox 4%, SMN2 splice up 29%, KinaseGlo FLuc -1%, Rab9 prom act inconclusive and FLuc counter 13µM*.
`Cc1cc(C(=O)Nc2cccc(C(=O)O)c2)oc1C` gave NPC1 prom act inconclusive, ELG1 genotox inconclusive, SMN2 splice up 1.6µM*, KinaseGlo FLuc inconclusive, Rab9 prom act inconclusive and FLuc counter 0.54µM*.
Screening Cc1ccc(C(=O)NCCc2cccs2)cc1 returned NPC1 prom act 0.32µM*, ELG1 genotox inconclusive, SMN2 splice up 0.5µM*, KinaseGlo FLuc -15%, Rab9 prom act 0.1µM* and FLuc counter 0.85µM*.
Cc1c(C(=O)NC2CCCCC2)oc2ccc(F)cc12 was read as NPC1 prom act inconclusive, ELG1 genotox inconclusive, Rab9 prom act inconclusive and FLuc counter 12µM*.
Screening O=C(CSc1nnc2ccccn12)Nc1ccc2c(c1)OCCO2 returned NPC1 prom act inconclusive, ELG1 genotox inconclusive, Rab9 prom act 2.5µM* and FLuc counter inconclusive.
CCCC(=O)N/C(N)=N/c1nc(C)c2cc(C)ccc2n1 was read as NPC1 prom act -9%, ELG1 genotox 5%, Rab9 prom act 23% and FLuc counter 17µM*.
Screening COc1cc2ccccc2cc1C(=O)Nc1ccc(N2CCN(C(=O)C(C)C)CC2)cc1 returned NPC1 prom act 2%, ELG1 genotox -13%, Rab9 prom act -1% and FLuc counter -8%.
Screening Cc1cc(O)cc(O)c1C(=O)O returned SMN2 splice up 7% and KinaseGlo FLuc 0%.
Screening CC(C)NS(=O)(=O)c1ccc(NC(=O)C(C)OC(=O)CCC2CCCC2)cc1 (stereo unspecified) returned NPC1 prom act -6%, ELG1 genotox 0%, Rab9 prom act 2% and FLuc counter -1%.
For Cc1cccc(C2NC(=O)c3c(sc(C)c3C)N2)c1O (stereo unspecified) the results were NPC1 prom act 16%, ELG1 genotox -1%, SMN2 splice up -2%, KinaseGlo FLuc -6%, Rab9 prom act 0% and FLuc counter inconclusive.

Source: PubChem BioAssay
